The values below come from the supplement of paper PMC10849652.

The full data set covers some 7,900 targets. This sample favours those with a hit. About 0.6% of all pairs of compound and target were hits. Values without a mark were called inactive.

Sequence of UniProt Q9NVA4 (Q9NVA4 whole entry, looked up): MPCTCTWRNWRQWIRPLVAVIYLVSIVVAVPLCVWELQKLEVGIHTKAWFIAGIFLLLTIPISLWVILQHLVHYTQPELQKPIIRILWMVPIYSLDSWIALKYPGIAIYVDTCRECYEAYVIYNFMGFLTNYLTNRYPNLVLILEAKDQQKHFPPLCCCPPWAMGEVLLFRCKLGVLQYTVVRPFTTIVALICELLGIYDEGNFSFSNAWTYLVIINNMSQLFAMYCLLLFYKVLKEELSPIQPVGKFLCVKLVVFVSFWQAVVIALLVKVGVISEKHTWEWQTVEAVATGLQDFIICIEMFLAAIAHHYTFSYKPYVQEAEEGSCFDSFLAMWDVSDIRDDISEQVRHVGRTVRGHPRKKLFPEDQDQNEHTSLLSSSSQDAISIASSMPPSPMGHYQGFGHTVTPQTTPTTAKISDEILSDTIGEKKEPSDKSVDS
Sequence of UniProt Q86XT9 (Q86XT9 whole entry, looked up): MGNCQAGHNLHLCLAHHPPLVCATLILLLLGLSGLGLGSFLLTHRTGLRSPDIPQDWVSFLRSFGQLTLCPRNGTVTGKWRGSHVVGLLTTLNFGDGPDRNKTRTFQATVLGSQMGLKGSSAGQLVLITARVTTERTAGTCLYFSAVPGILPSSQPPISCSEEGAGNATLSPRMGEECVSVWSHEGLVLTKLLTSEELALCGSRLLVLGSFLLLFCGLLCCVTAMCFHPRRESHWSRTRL
Sequence of UniProt Q8NE00 (Q8NE00 whole entry, looked up): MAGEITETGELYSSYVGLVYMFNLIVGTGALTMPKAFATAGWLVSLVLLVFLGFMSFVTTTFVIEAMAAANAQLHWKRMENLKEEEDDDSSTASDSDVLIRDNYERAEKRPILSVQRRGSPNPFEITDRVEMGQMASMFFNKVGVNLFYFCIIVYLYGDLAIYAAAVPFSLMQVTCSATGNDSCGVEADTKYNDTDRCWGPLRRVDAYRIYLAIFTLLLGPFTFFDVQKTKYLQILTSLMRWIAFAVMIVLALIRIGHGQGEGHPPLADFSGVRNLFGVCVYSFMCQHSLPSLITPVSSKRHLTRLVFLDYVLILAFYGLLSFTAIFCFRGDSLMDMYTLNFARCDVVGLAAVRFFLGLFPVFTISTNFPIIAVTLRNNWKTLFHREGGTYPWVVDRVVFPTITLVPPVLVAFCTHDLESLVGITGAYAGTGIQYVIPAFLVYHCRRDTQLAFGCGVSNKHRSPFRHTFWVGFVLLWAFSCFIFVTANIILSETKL
Sequence of UniProt P98170 (P98170 whole entry, looked up): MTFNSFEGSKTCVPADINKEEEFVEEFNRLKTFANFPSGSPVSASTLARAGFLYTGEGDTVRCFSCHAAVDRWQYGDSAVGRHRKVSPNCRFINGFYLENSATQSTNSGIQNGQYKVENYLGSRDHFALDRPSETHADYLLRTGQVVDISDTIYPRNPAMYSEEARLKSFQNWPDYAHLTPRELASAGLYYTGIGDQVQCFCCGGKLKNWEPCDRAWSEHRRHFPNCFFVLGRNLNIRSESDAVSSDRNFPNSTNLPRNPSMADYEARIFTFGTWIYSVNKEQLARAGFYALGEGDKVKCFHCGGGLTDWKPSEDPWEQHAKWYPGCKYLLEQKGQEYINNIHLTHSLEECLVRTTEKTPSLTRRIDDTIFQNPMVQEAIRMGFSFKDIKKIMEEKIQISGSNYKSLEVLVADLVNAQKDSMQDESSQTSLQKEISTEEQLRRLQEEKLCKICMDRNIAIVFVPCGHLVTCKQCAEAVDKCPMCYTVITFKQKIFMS
Sequence of UniProt Q502W6 (Q502W6 whole entry, looked up): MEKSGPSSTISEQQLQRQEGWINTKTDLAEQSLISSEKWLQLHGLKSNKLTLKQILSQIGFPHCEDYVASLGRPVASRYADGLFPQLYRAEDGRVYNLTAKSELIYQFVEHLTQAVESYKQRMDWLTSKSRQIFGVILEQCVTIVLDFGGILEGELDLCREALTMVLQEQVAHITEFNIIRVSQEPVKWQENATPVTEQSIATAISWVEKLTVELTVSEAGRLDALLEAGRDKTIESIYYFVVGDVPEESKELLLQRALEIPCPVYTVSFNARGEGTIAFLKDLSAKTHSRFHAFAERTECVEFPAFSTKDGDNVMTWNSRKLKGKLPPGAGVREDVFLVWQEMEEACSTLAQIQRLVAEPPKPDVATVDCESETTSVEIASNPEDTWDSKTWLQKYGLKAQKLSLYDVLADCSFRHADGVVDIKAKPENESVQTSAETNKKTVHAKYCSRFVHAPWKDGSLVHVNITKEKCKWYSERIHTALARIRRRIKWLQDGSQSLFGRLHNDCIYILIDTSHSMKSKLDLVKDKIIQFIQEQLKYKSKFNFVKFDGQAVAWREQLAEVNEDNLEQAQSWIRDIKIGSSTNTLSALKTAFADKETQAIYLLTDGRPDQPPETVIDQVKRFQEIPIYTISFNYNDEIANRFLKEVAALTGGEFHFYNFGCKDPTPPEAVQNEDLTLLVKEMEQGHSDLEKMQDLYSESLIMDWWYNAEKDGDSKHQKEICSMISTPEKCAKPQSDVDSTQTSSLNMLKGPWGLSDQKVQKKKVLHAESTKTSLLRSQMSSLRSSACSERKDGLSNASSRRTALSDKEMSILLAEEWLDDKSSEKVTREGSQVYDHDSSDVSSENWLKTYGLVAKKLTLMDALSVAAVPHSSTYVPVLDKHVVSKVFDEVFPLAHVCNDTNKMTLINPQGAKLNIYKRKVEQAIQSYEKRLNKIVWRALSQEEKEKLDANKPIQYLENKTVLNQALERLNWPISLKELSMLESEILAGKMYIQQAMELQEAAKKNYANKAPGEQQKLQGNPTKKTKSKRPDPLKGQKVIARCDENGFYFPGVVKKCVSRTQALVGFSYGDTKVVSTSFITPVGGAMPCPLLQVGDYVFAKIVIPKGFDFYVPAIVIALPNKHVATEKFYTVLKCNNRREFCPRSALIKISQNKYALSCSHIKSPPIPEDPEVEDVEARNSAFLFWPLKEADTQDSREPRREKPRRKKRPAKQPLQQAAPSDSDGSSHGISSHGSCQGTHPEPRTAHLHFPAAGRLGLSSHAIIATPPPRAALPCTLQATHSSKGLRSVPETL
Sequence of UniProt Q96ET8 (Q96ET8 whole entry, looked up): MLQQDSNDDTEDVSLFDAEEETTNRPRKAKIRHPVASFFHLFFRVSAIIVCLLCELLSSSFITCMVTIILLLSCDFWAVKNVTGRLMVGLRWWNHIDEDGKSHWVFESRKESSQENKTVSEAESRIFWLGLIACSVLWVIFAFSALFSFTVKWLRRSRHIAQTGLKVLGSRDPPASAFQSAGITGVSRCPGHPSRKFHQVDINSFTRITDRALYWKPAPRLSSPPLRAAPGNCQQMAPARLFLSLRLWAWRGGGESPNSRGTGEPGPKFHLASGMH
Sequence of UniProt Q8IWA0 (Q8IWA0 whole entry, looked up): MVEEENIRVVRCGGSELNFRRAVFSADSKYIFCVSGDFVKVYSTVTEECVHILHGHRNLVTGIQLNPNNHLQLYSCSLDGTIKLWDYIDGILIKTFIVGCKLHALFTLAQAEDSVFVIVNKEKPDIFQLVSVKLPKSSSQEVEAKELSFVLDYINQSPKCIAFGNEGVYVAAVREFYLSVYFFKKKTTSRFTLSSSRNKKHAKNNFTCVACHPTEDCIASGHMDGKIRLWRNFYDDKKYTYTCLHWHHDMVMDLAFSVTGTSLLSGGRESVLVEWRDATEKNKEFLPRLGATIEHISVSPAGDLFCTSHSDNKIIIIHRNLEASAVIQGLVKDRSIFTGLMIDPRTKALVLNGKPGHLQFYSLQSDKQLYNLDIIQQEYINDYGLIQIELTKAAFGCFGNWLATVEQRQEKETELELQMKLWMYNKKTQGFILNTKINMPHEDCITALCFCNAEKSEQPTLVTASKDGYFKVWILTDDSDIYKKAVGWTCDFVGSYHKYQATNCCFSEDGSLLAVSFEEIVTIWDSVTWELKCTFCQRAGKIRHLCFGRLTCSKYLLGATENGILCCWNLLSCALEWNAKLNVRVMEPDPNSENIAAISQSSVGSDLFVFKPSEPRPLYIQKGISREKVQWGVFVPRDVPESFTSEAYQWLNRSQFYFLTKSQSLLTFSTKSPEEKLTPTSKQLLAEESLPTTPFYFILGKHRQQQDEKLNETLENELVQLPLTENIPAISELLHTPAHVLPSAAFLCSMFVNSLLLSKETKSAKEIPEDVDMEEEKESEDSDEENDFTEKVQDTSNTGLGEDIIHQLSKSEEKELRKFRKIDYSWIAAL
Sequence of UniProt Q16881 (Q16881 whole entry, looked up): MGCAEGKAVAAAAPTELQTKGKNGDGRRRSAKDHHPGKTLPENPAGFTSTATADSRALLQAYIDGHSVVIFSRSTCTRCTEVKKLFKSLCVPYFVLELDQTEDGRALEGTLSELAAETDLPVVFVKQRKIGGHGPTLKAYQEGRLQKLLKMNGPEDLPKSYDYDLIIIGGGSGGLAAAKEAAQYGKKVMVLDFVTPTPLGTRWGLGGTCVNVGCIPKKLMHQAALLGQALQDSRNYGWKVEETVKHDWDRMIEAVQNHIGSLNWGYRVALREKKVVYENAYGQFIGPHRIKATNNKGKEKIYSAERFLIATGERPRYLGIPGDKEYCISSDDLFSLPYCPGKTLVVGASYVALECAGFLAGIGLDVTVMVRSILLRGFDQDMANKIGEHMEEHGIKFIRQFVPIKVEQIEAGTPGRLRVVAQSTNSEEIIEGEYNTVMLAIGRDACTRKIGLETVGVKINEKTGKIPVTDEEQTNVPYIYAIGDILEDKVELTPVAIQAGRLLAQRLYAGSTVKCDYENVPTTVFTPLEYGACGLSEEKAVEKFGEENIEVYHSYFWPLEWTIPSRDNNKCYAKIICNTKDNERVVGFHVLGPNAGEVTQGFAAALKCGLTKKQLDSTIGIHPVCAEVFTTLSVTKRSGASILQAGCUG
Sequence of UniProt Q9NUM4 (Q9NUM4 whole entry, looked up): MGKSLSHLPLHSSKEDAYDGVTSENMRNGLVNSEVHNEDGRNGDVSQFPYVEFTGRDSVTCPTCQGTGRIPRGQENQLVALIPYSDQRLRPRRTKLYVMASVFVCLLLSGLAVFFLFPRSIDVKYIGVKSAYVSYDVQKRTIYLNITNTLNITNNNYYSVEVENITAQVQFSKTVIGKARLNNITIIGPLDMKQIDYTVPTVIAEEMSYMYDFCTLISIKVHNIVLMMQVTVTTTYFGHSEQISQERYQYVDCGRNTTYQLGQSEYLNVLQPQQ

Compound in one assay: CCCCN(Cc1ccc(C(=O)NO)cc1)C(=O)Nc1ccccc1 [Nexturastat A]
Briefly: log2 fold change, soluble protein after heating vs DMSO (PISA); higher = thermal stabilisation; K562 cells, 10 uM, 30 min; active = over 0.2 and 3.5 SD of the protein, either way, in both replicates (recomputed). In a few lines: (§1)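 K562 cells at 2×10^6 cells/mL were given 10 μM compound for 30 min. Aliquots then went through 3 min of heating across 48°C-58°C, were pooled, and were extracted in PBS with 0.5% NP-40 at 4°C, and the supernatant after 21,000xg for 90 min was quantified by TMTpro 16plex LC-MS/MS with channel sums equalised. Thermal stability relative to control samples, from duplicates, is given as log2 fold change.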
With WARS1 (UniProt G3V227), the log2 fold change was 0.459.
Still for that read-out and setting: then WDR4 isoform 3 (UniProt P57081), with -0.031; and TMEM104 (UniProt Q8NE00), with -0.046.
For TMEM268 isoform 3 (UniProt Q5VZI3), the log2 fold change is 0.124.
The same measure, in the same setting: then TMEM164 (UniProt Q5U3C3), with -0.142; and XRCC1 (UniProt P18887), with 0.429.
On to UTP20 (UniProt O75691), for which the log2 fold change was 0.755 (active).
On the same count and under the same terms, then UBE2J2 isoform 3 (UniProt Q8N2K1), with 0.028; and VDAC1 (UniProt C9JI87), with -0.093; and TRIM5 (UniProt Q9C035), with 0.033.
For the target XIAP (UniProt P98170), the log2 fold change was -0.045.
On the same count and under the same terms, as for UFM1 isoform 2 (UniProt P61960), the figure is -0.36 (active); as for VWA3B isoform 6 (UniProt Q502W6), -0.292.
Same read-out and setting: then WDR46, A0A0G2JJL1, with 0.194; and TXNRD1 isoform 7 (UniProt Q16881), with 0.221; and WDR75 (UniProt Q8IWA0), with 0.395.
With TRIQK (UniProt Q629K1), the log2 fold change is -0.028.
As to WARS1 (UniProt G3V339), the log2 fold change was 0.188.
On the same count and under the same terms, then XAB2 (UniProt Q9HCS7), with 0.469; and TOM1L2 (UniProt Q6ZVM7), with -0.046.
Take TOM1 (UniProt O60784): the log2 fold change was 0.504 (active).
Regarding TMEM184C (UniProt Q9NVA4), the log2 fold change was -0.02.
The same measure, in the same setting: as for WARS1 (UniProt G3V5U1), the figure is 0.136.
For TMEM219 (UniProt Q86XT9), the log2 fold change was 0.311.
Same read-out and setting: then TMEM106B (UniProt Q9NUM4), with -0.11.

Compound in another assay: CCCS(=O)(=O)Nc1ccc(F)c(C(=O)c2c[nH]c3ncc(-c4ccc(Cl)cc4)cc23)c1F [vemurafenib]
The description is as above. In outline:
as §1
Consider TVP23C (UniProt Q96ET8), for which the log2 fold change is -0.022.
Regarding TTC26, the log2 fold change is -0.598 (active).
WARS1 (UniProt G3V227): the log2 fold change is -0.455.
As to TMEM164 (UniProt Q5U3C3), the log2 fold change was -0.083.
As to UBE2J2 isoform 3 (UniProt Q8N2K1), the log2 fold change was 0.214.
On the same count and under the same terms, as for TMEM8A (UniProt Q9HCN3), the figure is -0.003.
On to TRIM5 (UniProt Q9C035), for which the log2 fold change was -0.044.
The same measure, in the same setting: then XIAP (UniProt P98170), with 0.035; and UFM1 isoform 2 (UniProt P61960), with -0.13.
For TRIM23 (UniProt P36406), the log2 fold change is -0.022.
Regarding VWA3B isoform 6 (UniProt Q502W6), the log2 fold change is -0.1.
For WDR46, A0A0G2JJL1, the log2 fold change is -0.09.
As for TXNRD1 isoform 7 (UniProt Q16881), the log2 fold change was -0.123.
The same measure, in the same setting: then WDR75 (UniProt Q8IWA0), with -0.126; and WARS1 (UniProt G3V277), with -0.587 (active).
The same measure, in the same setting: as for TOM1L2 (UniProt Q6ZVM7), the figure is -0.008; as for U2AF1L5 (UniProt P0DN76), 0.019.
With TMEM184C (UniProt Q9NVA4), the log2 fold change was 0.024.
Consider TUBA4A (UniProt C9JJQ8), for which the log2 fold change was 0.053.
The same measure, in the same setting: as for UBE2D1 (UniProt P51668), the figure is 0.156.
For the target TMEM219 (UniProt Q86XT9), the log2 fold change is 0.172.
Regarding TMEM106B (UniProt Q9NUM4), the log2 fold change was -0.163.

Compound in the next assay: CCCS(=O)(=O)Nc1ccc(F)c(C(=O)c2c[nH]c3ncc(Cl)cc23)c1F
Described as above. In a few lines:
as §1
Regarding TVP23C (UniProt Q96ET8), the log2 fold change was -0.178.
The same measure, in the same setting: then UBAP2L (UniProt F8W726), with 0.004; and TMEM104 (UniProt Q8NE00), with -0.173; and TMEM268 isoform 3 (UniProt Q5VZI3), with 0.083.
Still for that read-out and setting: as for TMEM164 (UniProt Q5U3C3), the figure is 0.078; as for UTP20 (UniProt O75691), -0.086; as for UBE2J2 isoform 3 (UniProt Q8N2K1), -0.027.
On the same count and under the same terms, then VDAC1 (UniProt C9JI87), with -0.134; and TMEM8A (UniProt Q9HCN3), with -0.073.
XIAP (UniProt P98170): the log2 fold change was 0.
As to UFM1 isoform 2 (UniProt P61960), the log2 fold change is 0.001.
With VWA3B isoform 6 (UniProt Q502W6), the log2 fold change is 0.008.
Same read-out and setting: then WDR46, A0A0G2JJL1, with 0.078; and TXNRD1 isoform 7 (UniProt Q16881), with 0.049; and WDR75 (UniProt Q8IWA0), with -0.069.
The same measure, in the same setting: as for TUBA4A (UniProt C9JJQ8), the figure is -0.065; as for UBE2D1 (UniProt P51668), 0.097.
The same measure, in the same setting: then TMEM219 (UniProt Q86XT9), with -0.107; and TMEM106B (UniProt Q9NUM4), with -0.081.

Compound in a further assay: CCCc1cc(C)[nH]c(=O)c1CNC(=O)c1cc(-c2ccnc(N3CCN(C)CC3)c2)cc2c1cnn2C(C)C
The assay is described as above. In a few lines:
as §1
For TVP23C (UniProt Q96ET8), the log2 fold change is -0.118.
On the same count and under the same terms, as for UBAP2L (UniProt F8W726), the figure is 0.014; as for TMEM104 (UniProt Q8NE00), -0.126; as for TMEM268 isoform 3 (UniProt Q5VZI3), 0.18.
As to TMEM164 (UniProt Q5U3C3), the log2 fold change was -0.305.
With USP48 (UniProt Q86UV5), the log2 fold change is -0.232.
For VDAC1 (UniProt C9JI87), the log2 fold change is -0.053.
With TMEM8A (UniProt Q9HCN3), the log2 fold change was -0.077.
In the case of XIAP (UniProt P98170), the log2 fold change is -0.049.
Same read-out and setting: then UFM1 isoform 2 (UniProt P61960), with 0.127.
The same measure, in the same setting: as for TRIM23 (UniProt P36406), the figure is 0.055; as for VWA3B isoform 6 (UniProt Q502W6), -0.169; as for WDR46, A0A0G2JJL1, 0.19.
On the same count and under the same terms, as for WDR75 (UniProt Q8IWA0), the figure is 0.107.
On to TRPT1 isoform 4 (UniProt Q86TN4), for which the log2 fold change was 0.029.
As for TRIQK (UniProt Q629K1), the log2 fold change is 0.014.
Still for that read-out and setting: as for WARS1 (UniProt G3V277), the figure is -0.338; as for XAB2 (UniProt Q9HCS7), 0.168.
Still for that read-out and setting: as for U2AF1L5 (UniProt P0DN76), the figure is 0.06.
Still for that read-out and setting: as for TOM1 (UniProt O60784), the figure is -0.015.
For TMEM184C (UniProt Q9NVA4), the log2 fold change is -0.028.
The same measure, in the same setting: as for WARS1 (UniProt G3V5U1), the figure is -0.118; as for UBE2D1 (UniProt P51668), -0.004.
Same read-out and setting: as for TMEM106B (UniProt Q9NUM4), the figure is -0.023.
